Experimental data taken from PubChem BioAssay AID1159580 (chemical genetic matrix, 2015).
Out of some 5,500 compounds screened, about 2,000 (36%) were called active. Inconclusive results (about 18%) are left out. Rule as the data show it: active = normalized growth mostly below about 0.91 (no sharp cut-off); inconclusive = no clear call, values can overlap the other calls; inactive = mostly above about 0.92. This is one part of the list.

Test: chemical genetic growth profiling, strain panel (AID 1159580);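 also: tested at 20 µM; growth read once vehicle control cultures reached saturation at 30 °C; 1 = growth at the plate median or of vehicle wells; lower values mean less growth of the strain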
Conditions: growth OD

Measured: normalized growth

CC(=O)OC(C)(C)[C@@H]1Cc2cc3ccc(=O)oc3cc2O1
inactive: S. cerevisiae deletion strains, locus YJR066W, strain TOR1, stronger effect = lower value 0.928 | S. cerevisiae deletion strains, locus YJR075W, strain HOC1, stronger effect = lower value 0.992 | S. cerevisiae deletion strains, locus YKL009W, strain mrt4, stronger effect = lower value 1.03 | S. cerevisiae deletion strains, locus YKL068W, stronger effect = lower value 1.01 | S. cerevisiae deletion strains, locus YKL085W, strain MDH1 (second series), stronger effect = lower value 0.998 | S. cerevisiae deletion strains, locus YKL085W, strain MDH1, stronger effect = lower value 0.998 | S. cerevisiae deletion strains, locus YKL160W, strain elf1, stronger effect = lower value 1.02 | S. cerevisiae deletion strains, locus YKL190W, strain CNB1, stronger effect = lower value 1.01 | S. cerevisiae deletion strains, locus YKR001C, strain vps1, stronger effect = lower value 1 | S. cerevisiae deletion strains, locus YKR026C, strain gcn3, stronger effect = lower value 0.957 | S. cerevisiae deletion strains, locus YKR091W, strain srl3, stronger effect = lower value 0.975 | S. cerevisiae deletion strains, locus YLL001W, strain dnm1, stronger effect = lower value 0.984 | S. cerevisiae deletion strains, locus YLL026W, stronger effect = lower value 0.97 | S. cerevisiae deletion strains, locus YLL041C, strain sdh2, stronger effect = lower value 0.984 | S. cerevisiae deletion strains, locus YLR027C, strain aat2, stronger effect = lower value 0.962 | S. cerevisiae deletion strains, locus YLR039C, strain RIC1, stronger effect = lower value 1.07 | S. cerevisiae deletion strains, locus YLR058C, strain SHM2, stronger effect = lower value 0.999 | S. cerevisiae deletion strains, locus YLR102C, strain apc9, stronger effect = lower value 1 | S. cerevisiae deletion strains, locus YLR113W, strain HOG1, stronger effect = lower value 1.04 | S. cerevisiae deletion strains, locus YLR221C, strain rsa3, stronger effect = lower value 1.01 | S. cerevisiae deletion strains, locus YLR258W, strain gsy2, stronger effect = lower value 0.951 | S. cerevisiae deletion strains, locus YLR262C, strain YPT6 (second series), stronger effect = lower value 1.01 | S. cerevisiae deletion strains, locus YLR262C, strain YPT6, stronger effect = lower value 1.07 | S. cerevisiae deletion strains, locus YLR268W, strain sec22, stronger effect = lower value 1.04 | S. cerevisiae deletion strains, locus YLR320W, strain mms22, stronger effect = lower value 0.956 | S. cerevisiae deletion strains, locus YLR330W, strain CHS5, stronger effect = lower value 1 | S. cerevisiae deletion strains, locus YLR342W, strain FKS1 (second series), stronger effect = lower value 0.994 | S. cerevisiae deletion strains, locus YLR342W, strain FKS1, stronger effect = lower value 0.969 | S. cerevisiae deletion strains, locus YLR357W, strain rsc2, stronger effect = lower value 0.971 | S. cerevisiae deletion strains, locus YLR370C, strain arc18, stronger effect = lower value 0.973 | S. cerevisiae deletion strains, locus YLR371W, strain rom2, stronger effect = lower value 1.03 | S. cerevisiae deletion strains, locus YLR384C, strain iki3, stronger effect = lower value 0.979 | S. cerevisiae deletion strains, locus YLR418C, strain cdc73, stronger effect = lower value 0.975 | S. cerevisiae deletion strains, locus YML016C, strain PPZ1, stronger effect = lower value 0.999 | S. cerevisiae deletion strains, locus YML032C, strain rad52, stronger effect = lower value 0.987 | S. cerevisiae deletion strains, locus YML120C, strain ndi1, stronger effect = lower value 0.99 | S. cerevisiae deletion strains, locus YML124C, strain tub3, stronger effect = lower value 0.994 | S. cerevisiae deletion strains, locus YMR058W, strain fet3, stronger effect = lower value 0.969 | S. cerevisiae deletion strains, locus YMR078C, strain ctf18, stronger effect = lower value 1.01 | S. cerevisiae deletion strains, locus YMR125W, strain sto1, stronger effect = lower value 0.941 | S. cerevisiae deletion strains, locus YMR129W, stronger effect = lower value 0.962 | S. cerevisiae deletion strains, locus YMR205C, strain PFK2, stronger effect = lower value 0.915 | S. cerevisiae deletion strains, locus YMR223W, strain ubp8, stronger effect = lower value 0.982 | S. cerevisiae deletion strains, locus YMR231W, strain pep5, stronger effect = lower value 0.968 | S. cerevisiae deletion strains, locus YMR263W, strain SAP30, stronger effect = lower value 0.997 | S. cerevisiae deletion strains, locus YMR307W, strain GAS1, stronger effect = lower value 1.03 | S. cerevisiae deletion strains, locus YNL067W, strain RPL9B, stronger effect = lower value 0.999 | S. cerevisiae deletion strains, locus YNL071W, strain lat1, stronger effect = lower value 0.985 | S. cerevisiae deletion strains, locus YNL183C, strain NPR1, stronger effect = lower value 0.983 | S. cerevisiae deletion strains, locus YNL209W, strain ssb2, stronger effect = lower value 0.975 | S. cerevisiae deletion strains, locus YNL233W, strain BNI4, stronger effect = lower value 0.988 | S. cerevisiae deletion strains, locus YNL248C, strain rpa49, stronger effect = lower value 1.02 | S. cerevisiae deletion strains, locus YNL250W, strain rad50, stronger effect = lower value 1.01 | S. cerevisiae deletion strains, locus YNL271C, strain bni1, stronger effect = lower value 1 | S. cerevisiae deletion strains, locus YNL298W, strain CLA4, stronger effect = lower value 1.01 | S. cerevisiae deletion strains, locus YNL307C, strain MCK1, stronger effect = lower value 1 | S. cerevisiae deletion strains, locus YNL322C, strain KRE1 (second series), stronger effect = lower value 0.951 | S. cerevisiae deletion strains, locus YNR049C, strain mso1, stronger effect = lower value 0.955 | S. cerevisiae deletion strains, locus YNR052C, strain pop2, stronger effect = lower value 1 | S. cerevisiae deletion strains, locus YOL012C, strain htz1 0.921 | S. cerevisiae deletion strains, locus YOL147C, strain pex11, stronger effect = lower value 0.997 | S. cerevisiae deletion strains, locus YOR001W, strain rrp6, stronger effect = lower value 1.01 | S. cerevisiae deletion strains, locus YOR061W, strain CKA2, stronger effect = lower value 1.01 | S. cerevisiae deletion strains, locus YOR069W, strain VPS5, stronger effect = lower value 1 | S. cerevisiae deletion strains, locus YOR070C, strain gyp1, stronger effect = lower value 0.995 | S. cerevisiae deletion strains, locus YOR080W, strain dia2, stronger effect = lower value 0.982 | S. cerevisiae deletion strains, locus YOR083W, strain WHI5, stronger effect = lower value 1.02 | S. cerevisiae deletion strains, locus YOR106W, strain vam3, stronger effect = lower value 1.02 | S. cerevisiae deletion strains, locus YOR136W, strain idh2, stronger effect = lower value 0.999 | S. cerevisiae deletion strains, locus YOR144C, strain elg1, stronger effect = lower value 1 | S. cerevisiae deletion strains, locus YOR184W, strain ser1, stronger effect = lower value 0.968 | S. cerevisiae deletion strains, locus YOR231W, strain MKK1, stronger effect = lower value 0.963 | S. cerevisiae deletion strains, locus YOR265W, strain rbl2, stronger effect = lower value 0.976 | S. cerevisiae deletion strains, locus YOR270C, strain vph1, stronger effect = lower value 0.935 | S. cerevisiae deletion strains, locus YOR290C, strain snf2, stronger effect = lower value 0.916 | S. cerevisiae deletion strains, locus YOR316C, strain cot1, stronger effect = lower value 0.995 | S. cerevisiae deletion strains, locus YPL051W, strain arl3, stronger effect = lower value 1 | S. cerevisiae deletion strains, locus YPL078C, strain atp4, stronger effect = lower value 0.993 | S. cerevisiae deletion strains, locus YPL106C, strain sse1, stronger effect = lower value 0.946 | S. cerevisiae deletion strains, locus YPL240C, strain hsp82, stronger effect = lower value 0.995 | S. cerevisiae deletion strains, locus YPL241C, strain CIN2, stronger effect = lower value 0.996 | S. cerevisiae deletion strains, locus YPL256C, strain CLN2, stronger effect = lower value 0.962 | S. cerevisiae deletion strains, locus YPR119W, strain clb2, stronger effect = lower value 1.02 | S. cerevisiae deletion strains, locus YPR141C, strain kar3, stronger effect = lower value 1 | S. cerevisiae deletion strains, locus YPR163C, strain tif3, stronger effect = lower value 1 | S. cerevisiae deletion strains, locus YPR167C, strain met16, stronger effect = lower value 1 | S. cerevisiae deletion strains, strain wtn01, stronger effect = lower value 1.01 | S. cerevisiae strains, strain wild type, stronger effect = lower value 1
